Data: PubChem BioAssay (NCATS)
Results filed as inconclusive are left out. A call without a number means that no potency is given here. The source made the active and inactive calls. The call rests on the fitted dose curve; in most records, active means well fitted curve in the direction sought with a large enough effect; inconclusive means small, poorly fitted or top-dose-only effect, or another doubt; inactive means no such curve, though single readings can be large; an effect the other way counts as inactive or inconclusive.

Legend:
[1] = NS1 protein of Zika virus - qHTS assay to identify small molecule inhibitors in human HEK 293 cells (AID 1347053); further: nearly all actives have a fitted effect of over 55% in size; further: potency means the concentration at half of the fitted maximal effect
In short: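 Following 20 h seeding, HEK 293 cells took compound, then 1 h later ZIKV MR766 (MOI = 0.5). Incubation ran 24 h at 37 C before TR-FRET detection of NS1; a drop in signal indicates inhibition.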

[2] = qHTS of pediatric cancer cell lines to identify multiple opportunities for drug repurposing: Primary screen for TC32 cells (AID 1347089); further: nearly all actives have a fitted effect of over 60% in size
In short: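 In the primary qHTS, MIPE compounds were tested at 11 concentrations (0.78 nM to 46 µM) and NPC compounds at 8 (0.59 nM to 46 µM) on TC32 cells for 48 h. CellTiter-Glo luminescence gave viability.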

[3] = qHTS of pediatric cancer cell lines to identify multiple opportunities for drug repurposing: Primary screen for SK-N-MC cells (AID 1347093); further: potency means the concentration at half of the fitted maximal effect
In short: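 Metabolically active cells were quantified by ATP-dependent luminescence (CellTiter-Glo, 15 min at room temperature) following 48 h treatment. Cells had been plated at 500-1,000 per well and settled for 5 h beforehand.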

[4] = qHTS of pediatric cancer cell lines to identify multiple opportunities for drug repurposing: Primary screen for BT-37 cells (AID 1347094); further: potency means the concentration at half of the fitted maximal effect
In short: (§1)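 Plated cells (500-1,000 per well, growth media) were allowed to settle for 5 hours, treated with compound dilutions for 48 hours, then lysed with CellTiter-Glo for 15 min at room temperature before luminescence reading.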

[5] = qHTS of pediatric cancer cell lines to identify multiple opportunities for drug repurposing: Primary screen for U-2 OS cells (AID 1347096); further: nearly all actives have a fitted effect of over 50% in size
In short: (§2)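 Cells (500-1,000/well) rested 5 h, then received compounds for 48 h; metabolically active cells were measured by CellTiter-Glo luminescence. Final concentrations spanned up to 46 µM (MIPE, 11-point) or 0.59 nM-46 µM (NPC, 8-point) in primary screens, 11-point in follow-ups.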

[6] = qHTS of pediatric cancer cell lines to identify multiple opportunities for drug repurposing: Primary screen for Saos-2 cells (AID 1347097); further: nearly all actives have a fitted effect of over 40% in size; further: potency means the concentration at half of the fitted maximal effect
In short: as §1

[7] = qHTS of pediatric cancer cell lines to identify multiple opportunities for drug repurposing: Primary screen for NB1643 cells (AID 1347099); further: potency means the concentration at half of the fitted maximal effect; nearly all actives have a fitted effect of over 50% in size
In short: as §1

[8] = qHTS of pediatric cancer cell lines to identify multiple opportunities for drug repurposing: Primary screen for LAN-5 cells (AID 1347100); further: potency means the concentration at half of the fitted maximal effect
In short: as §2

[9] = qHTS of pediatric cancer cell lines to identify multiple opportunities for drug repurposing: Primary screen for Rh18 cells (AID 1347102); further: nearly all actives have a fitted effect of over 65% in size; further: potency means the concentration at half of the fitted maximal effect
In short: as §2

[10] = qHTS of pediatric cancer cell lines to identify multiple opportunities for drug repurposing: Primary screen for OHS-50 cells (AID 1347103); further: nearly all actives have a fitted effect of over 40% in size; further: potency means the concentration at half of the fitted maximal effect
In short: as §2

[11] = qHTS of pediatric cancer cell lines to identify multiple opportunities for drug repurposing: Primary screen for RD cells (AID 1347104); further: nearly all actives have a fitted effect of over 55% in size; further: potency means the concentration at half of the fitted maximal effect
In short: as §1

[12] = qHTS of pediatric cancer cell lines to identify multiple opportunities for drug repurposing: Primary screen for A673 cells (AID 1347092); further: potency means the concentration at half of the fitted maximal effect; nearly all actives have a fitted effect of over 45% in size
In short: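 48 h compound exposure, A673, 500-1,000 cells/well, 37 degrees C/5% CO2. MIPE: 11-point, 0.78 nM-46 µM; NPC: 8-point, 0.59 nM-46 µM (final). Readout CellTiter-Glo luminescence after 15 min RT.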

[13] = qHTS of pediatric cancer cell lines to identify multiple opportunities for drug repurposing: Primary screen for SK-N-SH cells (AID 1347098); further: nearly all actives have a fitted effect of over 65% in size; further: potency means the concentration at half of the fitted maximal effect
In short: as §2

[14] = qHTS of pediatric cancer cell lines to identify multiple opportunities for drug repurposing: Primary screen for SJ-GBM2 cells (AID 1347091); further: potency means the concentration at half of the fitted maximal effect
In short: (§3)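 Cell viability, CellTiter-Glo luminescence; 500-1,000 cells/well, 8- or 11-point titration, 48 h compound exposure at 37 degrees C, 5% CO2. Controls: DMSO neutral, bortezomib 2.3 µM final as positive.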

[15] = qHTS of pediatric cancer cell lines to identify multiple opportunities for drug repurposing: Primary screen for NB-EBc1 cells (AID 1347095); further: potency means the concentration at half of the fitted maximal effect
In short: as §1

[16] = qHTS of pediatric cancer cell lines to identify multiple opportunities for drug repurposing: Primary screen for MG 63 (6-TG R) cells (AID 1347105); further: nearly all actives have a fitted effect of over 50% in size
In short: as §1

[17] = qHTS of pediatric cancer cell lines to identify multiple opportunities for drug repurposing: Primary screen for DAOY cells (AID 1347090); further: nearly all actives have a fitted effect of over 55% in size; further: potency means the concentration at half of the fitted maximal effect
In short: as §3

[18] = qHTS of pediatric cancer cell lines to identify multiple opportunities for drug repurposing: Primary screen for BT-12 cells (AID 1347101); further: nearly all actives have a fitted effect of over 25% in size; further: potency means the concentration at half of the fitted maximal effect
In short: as §2

Row | SMILES | Potency [1] | Potency [2] | Potency [3] | Potency [4] | Potency [5] | Potency [6] | Potency [7] | Potency [8] | Potency [9] | Potency [10] | Potency [11] | Potency [12] | Potency [13] | Potency [14] | Potency [15] | Potency [16] | Potency [17] | Potency [18]
1 | COc1cccc([C@@H](C)NCCCc2ccccc2Cl)c1 | inactive | inactive | 11.8 µM (active) | inactive | inactive | inactive | 20.9 µM (active) | inactive | inactive | inactive | inactive |  |  |  |  |  |  | 
2 | O=C(Nc1cc(Cl)cc2c1[nH]c1cnccc12)c1cccnc1 | inactive | inactive | 4.18 µM (active) |  | inactive | inactive |  | inactive | inactive |  |  | 14.8 µM (active) | 24.1 µM (active) |  |  |  |  | 
3 | CCOC1OC(=O)C[C@H]1NC(=O)[C@@H]1CCCN1C(=O)[C@@H](NC(=O)c1ccc(N)c(Cl)c1)C(C)(C)C (stereo not given in full) | inactive | inactive | 14.8 µM (active) |  | inactive | 1.18 µM (active) |  |  | inactive | 1.22 µM (active) |  |  |  | 1.87 µM (active) | 8.33 µM (active) | inactive |  | 
4 | COc1ccc2c(Oc3ccc(NC(=O)c4c(C)n(CC(C)(C)O)n(-c5ccccc5)c4=O)cc3F)ccnc2c1 | inactive | inactive | 14.8 µM (active) | inactive |  | 26.4 µM (active) |  |  |  | 21.7 µM (active) |  | 23.5 µM (active) |  | 0.059 µM (active) |  |  |  | 
5 | Cc1ccc(F)c(NC(=O)Nc2ccc(-c3cccc4[nH]nc(N)c34)cc2)c1 | inactive |  | 20.9 µM (active) |  |  | 18.7 µM (active) |  | 20.9 µM (active) |  | 27.3 µM (active) |  |  | 24.1 µM (active) | 23.5 µM (active) |  |  | 23.5 µM (active) | 
6 | COC[C@@H](c1ccc(C(F)(F)F)cc1)N1CCN(C2(C)CCN(C(=O)c3c(C)ncnc3C)CC2)C[C@H]1C | inactive | inactive | 3.32 µM (active) | inactive | inactive | inactive | 18.7 µM (active) |  |  |  | inactive |  | 5.41 µM (active) |  | inactive |  |  | inactive
7 | O=C1c2c(O)cc(O)cc2O[C@H](c2cc(O)c(O)c(O)c2)[C@H]1O | inactive | inactive | 4.18 µM (active) |  | inactive | 23.5 µM (active) | 23.5 µM (active) |  |  |  |  | 14.8 µM (active) |  | inactive |  |  |  | 
8 | NS(=O)(=O)c1ccc(NC2=CC(=O)c3ccccc3C2=O)cc1 | inactive |  | 10.5 µM (active) |  | inactive | 11.8 µM (active) |  |  |  | inactive |  |  | 30.4 µM (active) | inactive |  | inactive | inactive | 1.09 µM (active)
9 | CC(C(=O)O)c1ccc(-c2ccccc2)c(F)c1 (stereo not given) | inactive | inactive |  |  | inactive |  | 26.4 µM (active) | inactive | inactive |  |  | 14.8 µM (active) | 24.1 µM (active) | inactive | inactive |  |  | inactive
10 | C=C1C(=O)OC2C=C(C)CCC=C(C)CCC12 (stereo not given) | inactive | inactive |  | inactive | inactive | 33.2 µM (active) |  | 23.5 µM (active) |  | inactive |  |  | inactive |  |  | inactive |  | 
11 | COc1ccc(-c2oc3c(CC=C(C)C)c(OC4O[C@H](CO)[C@@H](O)[C@H](O)[C@@H]4O)cc(O)c3c(=O)c2OC2O[C@@H](C)[C@H](O)[C@@H](O)[C@@H]2O)cc1 (stereo not given in full) | 18.7 µM (active) | inactive | 10.5 µM (active) |  |  | 26.4 µM (active) | 20.9 µM (active) |  |  | 21.7 µM (active) |  |  |  |  | 23.5 µM (active) |  |  | 
12 | Nc1ncnc2c1ncn2[C@@H]1O[C@H](CO)C[C@@H]1O | inactive | inactive |  | inactive | inactive | inactive |  |  |  | 24.3 µM (active) | inactive |  |  | inactive |  |  |  | 
13 | CC(C)C(=O)Nc1ncc(-c2cc(C(F)F)nn2-c2c(Cl)cccc2Cl)s1 | 13.2 µM (active) | inactive |  |  |  | 18.7 µM (active) |  | 23.5 µM (active) |  | 27.3 µM (active) |  |  | 24.1 µM (active) | 20.9 µM (active) | 16.6 µM (active) |  |  | 
14 | CC(C)(C)C(=O)Oc1ccc2c(c1)nc(NC(=O)c1cccc([N+](=O)[O-])c1)n2CCCO | inactive | inactive | 20.9 µM (active) |  | inactive | inactive |  |  | inactive | inactive | inactive | 11.8 µM (active) |  |  |  | inactive |  | inactive
15 | c1ccc2c(-c3cnn4cc(-c5ccc(N6CCNCC6)cc5)cnc34)ccnc2c1 | 4.18 µM (active) | inactive |  |  | inactive |  |  |  |  |  |  |  |  |  |  |  |  | 27.3 µM (active)
16 | CCOC(=O)C1=C(N)Oc2ccc(Br)cc2C1C(C#N)C(=O)OCC (stereo not given) | inactive | inactive |  | inactive | inactive |  | 10.5 µM (active) | 16.6 µM (active) |  | inactive | 29.6 µM (active) |  | 24.1 µM (active) | 7.43 µM (active) | 6.62 µM (active) | inactive |  | inactive
17 | CN(C[C@@H]1COCCO1)S(=O)(=O)Nc1ccc2ccc3ncc(-c4cnn(C)c4)cc3c(=O)c2c1 | inactive | inactive | 2.96 µM (active) |  |  |  |  |  | 14.8 µM (active) | 1.22 µM (active) |  | 7.43 µM (active) | 17.1 µM (active) | 0.372 µM (active) | 7.43 µM (active) |  |  | 
18 | CC=C(C)C(=O)O[C@H]1C(C)=C[C@]23C(=O)[C@@H](C=C(CO)[C@@H](O)[C@]12O)[C@H]1[C@@H](C[C@H]3C)C1(C)C | 11.8 µM (active) | inactive | 4.69 µM (active) | 24.3 µM (active) |  | 0.296 µM (active) |  |  |  | 21.7 µM (active) |  | 0.0148 µM (active) | inactive | 18.7 µM (active) | 14.8 µM (active) |  |  | 
